Consider eleven molecules from PubChem BioAssay AID2061317 (National Center for Advancing Translational Sciences (NCATS), 2025).

Results filed as inconclusive are left out. Activity calls are given as the source filed them. The call rests on the fitted dose curve; in most records, active means well fitted inhibition curve with a large enough effect; inconclusive means small, poorly fitted or top-dose-only effect; inactive means flat fitted curve, though single readings scatter. Non-standard residues stand in square brackets, D forms with d. Residues, ends and D or L forms follow the SMILES beside them. Dolaproine = CO[C@@H]([C@@H]1CCCN1)[C@@H](C)C(=O)O; Dil = CC[C@H](C)[C@H](NC)[C@@H](CC(=O)O)OC; NMeV = CN[C@H](C(=O)O)C(C)C

The test in a line: Identification of antibody-drug conjugate (ADC) payloads which are substrates of ATP-binding cassette drug efflux transporters: ABCB1-HEK293-MDR-19 cell line with tariquidar. The note with it: HEK293 ABCB1 (MDR-19) + tariquidar, CellTiter-Glo viability, 48 h. The text has this:
Antibody-drug conjugates (ADCs) feature an antibody recognizing a specific protein joined to a potent toxic payload. Numerous antibody-drug conjugates have received FDA approval; however, clinical resistance arises. Resistance mechanisms include decreased expression or mutation of the antibody target, impaired payload release, or increased expression of ATP-binding cassette (ABC) efflux transporters associated with multidrug resistance. We therefore sought to characterize the interaction of ABC multidrug transporters with ADC payloads. We performed a high-throughput screen with 27 common ADC payloads using cells lines expressing ABC transporters P-glycoprotein (P-gp, encoded by ABCB1) or ABCG2 (encoded by ABCG2). Confirmatory assays were also performed using cells transfected to express P-gp, ABCG2, or MRP1 (encoded by ABCC1). Several commonly used ADC payloads were substrates of P-gp, including calicheamicin gamma1, monomethyl auristatin E, DM1, and DM4. All the pyrrolobenzodiazepines tested - SJG136, SGD-1882, SG2057, and SG3199 - were substrates of P-gp, ABCG2, and MRP1. […] These findings highlight the risk of transporter-mediated resistance with certain ADC payloads and underscore the importance of selecting payloads that evade ABC transporter recognition in future ADC development.
HEK-293 cells were transfected with empty vector (pcDNA) or vector containing the human ABCB1 (MDR-19), ABCG2 (R-5), or ABCC1 gene (MRP1) and were maintained in EMEM with 2 mg/mL G418 added to maintain transporter expression. The HeLa derivative KB-3-1 and the P-gp overexpressing KB-8-5-11 subline were maintained in DMEM; KB-8-5-11 additionally received 100 ng/mL colchicine. H460 parental cells were obtained from the Division of Cancer Treatment and Diagnosis Tumor Repository, National Cancer Institute at Frederick, MD and were cultured in RPMI. The ABCG2 expressing subline H460 MX20 was generated by selecting H460 cells in 20 nM mitoxantrone. Media in all cases was supplemented with 10% FBS and 1% penicillin-streptomycin. We explored 27 common ADC payloads, in two orthogonal, paired cell line sets-a drug selected and transfected set for each transporter--to identify substrates of the ABC transporters P-gp and ABCG2. Compounds were sourced from Levena Biopharma (San Diego, CA), Selleck Chem (Houston, TX), ChemieTek (Indianapolis, IN), or Microsource Discovery Systems (Gaylordsville, CT). Screening was performed as previously described. Briefly, cells were plated at a density of 500 cells/well in 1536 well plates with compounds added using a 1536-head pin tool (Kalypsys, San Diego CA). Cells were incubated with cytotoxic drugs and processed with CellTiter Glo reagent (Promega, Madison, WI) to determine viability after 48 hours. P-gp substrates were identified by comparing compound activity between paired sets of low-expressing (sensitive) and over-expressing (resistant) cell lines.
A general note: In ATP-based viability assays light output follows the ATP content of the culture.
Consider `CC(C)(C)OC(=O)Nc1ccc2[nH]c(C(=O)N3C[C@@H](CCl)c4c3cc(O)c3ccccc43)cc2c1`, for which the Potency was 11.8 nM (active).

`CCc1c2c(nc3ccc(O)cc13)-c1cc3c(c(=O)n1C2)COC(=O)[C@]3(O)CC`: the Potency is 4.2 nM (active). In the case of `CCN(C(C)=O)[C@H]1CO[C@@H](O[C@H]2[C@H](O[C@H]3C#C/C=C\C#C[C@]4(O)CC(=O)C(NC(=O)OC)=C3/C4=C\CSSSC)O[C@H](C)[C@@H](NO[C@H]3C[C@H](O)[C@H](SC(=O)c4c(C)c(I)c(O[C@@H]5O[C@@H](C)[C@H](O)[C@@H](OC)[C@H]5O)c(OC)c4OC)[C@@H](C)O3)[C@@H]2O)C[C@@H]1OC` it was 1.2 nM (active). The result for `CC[C@H](C)[C@@H]([C@@H](CC(=O)N1CCC[C@H]1[C@H](OC)[C@@H](C)C(=O)N[C@@H](Cc1ccccc1)C(=O)O)OC)N(C)C(=O)[C@@H](NC(=O)[C@@H](NC)C(C)C)C(C)C` (H-[NMeV]V[Dil][Dolaproine]F-OH) reads 529 nM (active). The result for `COC(=O)c1cc2c3c(cc(O)c2[nH]1)N(C(=O)c1cc2cc(OC)c(OC)c(OC)c2[nH]1)CC3CCl` (stereo unspecified) reads 0.7 nM (active). As to `Cc1nc(Nc2ncc(C(=O)Nc3c(C)cccc3Cl)s2)cc(N2CCN(CCO)CC2)n1`, the Potency is 13300 nM (active). In the case of `COc1cccc2c1C(=O)c1c(O)c3c(c(O)c1C2=O)C[C@@](O)(C(=O)CO)C[C@@H]3O[C@H]1C[C@H]2[C@H](O[C@@H]3[C@@H](OC)OCCN32)[C@H](C)O1` it was 0.0265 nM (active); in that of `CN(C)CCOc1ccc2[nH]c(C(=O)N3C[C@@H](CCl)c4c3cc(O)c3ccccc43)cc2c1`, 0.5 nM (active). As to `CCN[C@H]1CO[C@@H](O[C@H]2[C@H](O[C@H]3C#C/C=C\C#C[C@]4(O)CC(=O)C(NC(=O)OC)=C3/C4=C\CSSSC)O[C@H](C)[C@@H](NO[C@H]3C[C@H](O)[C@H](SC(=O)c4c(C)c(I)c(O[C@@H]5O[C@@H](C)[C@H](O)[C@@H](OC)[C@H]5O)c(OC)c4OC)[C@@H](C)O3)[C@@H]2O)C[C@@H]1OC`, the Potency was 0.1 nM (active). On to `COc1cc2cc(c1Cl)N(C)C(=O)C[C@H](O)[C@]1(C)O[C@H]1[C@H](C)C1C[C@@](O)(NC(=O)O1)[C@H](OC)/C=C/C=C(\C)C2`, for which the Potency was 2650 nM (active). Consider `COc1cccc2c1C(=O)c1c(O)c3c(c(O)c1C2=O)C[C@@](O)(C(=O)CO)C[C@@H]3O[C@H]1C[C@H](N)[C@H](O)[C@H](C)O1`, for which the Potency is 33.4 nM (active).
